Screening data as filed in PubChem BioAssay.
Compounds with a hit are over-represented: about 1.5% of the library has one in this group of screens.
BCLXL inh: inhibitors of human Bcl-xL; Q07817; GST-Bcl-xL / FITC-Bim BH3 peptide fluorescence polarization; inhibition, % at 10.9 µM; 320,000 tested, 0.7% active; AID 2129;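 active = inhibition above the mean of all tested compounds plus 3 SD, cutoff set per campaign, cut at about 30% in these data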;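 also: inhibitors lower millipolarization by displacing the labeled peptide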
Target sequence (Q07817 whole entry, looked up): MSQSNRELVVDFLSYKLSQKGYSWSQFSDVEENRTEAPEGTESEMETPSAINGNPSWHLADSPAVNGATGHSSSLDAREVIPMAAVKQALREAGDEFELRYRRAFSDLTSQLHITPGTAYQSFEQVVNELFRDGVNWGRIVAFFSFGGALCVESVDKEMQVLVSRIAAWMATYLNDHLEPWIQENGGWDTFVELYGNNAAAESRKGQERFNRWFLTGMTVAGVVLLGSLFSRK
MCL1 BIM primary: MCL1-BIM-BH3 interaction inhibition (human); Q07820; GST-MCL1 / FITC-Bim-BH3 fluorescence polarization; inhibition, % at 10.9 µM; 320,000 tested, 0.68% active; AID 2057;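 active = inhibition above the mean inhibition of all tested compounds plus 3 SD, set per campaign, cut at about 40% in these data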;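 also: higher means more loss of mP so more displacement of Bim peptide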
Target sequence (Q07820 whole entry, looked up): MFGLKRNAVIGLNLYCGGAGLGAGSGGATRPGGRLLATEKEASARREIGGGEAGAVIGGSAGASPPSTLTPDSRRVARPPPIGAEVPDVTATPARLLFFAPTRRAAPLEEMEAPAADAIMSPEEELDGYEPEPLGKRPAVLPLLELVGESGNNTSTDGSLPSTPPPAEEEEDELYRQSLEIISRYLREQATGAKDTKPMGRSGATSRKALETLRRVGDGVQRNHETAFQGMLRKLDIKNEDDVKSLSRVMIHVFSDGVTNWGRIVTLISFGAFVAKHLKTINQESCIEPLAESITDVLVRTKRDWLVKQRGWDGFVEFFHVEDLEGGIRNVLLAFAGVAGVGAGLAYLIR
EBV gp42 inh: blocks Epstein-Barr virus glycoprotein 42 binding. 220,000 tested, 0.42% active. Q1HVG2. Fluorescence polarization binding assay, mP read-out. AID 1085. inhibition, % (tested at 21.74 µM); in the data active = inhibition above about 50%
GLD-1 RNA inh: GLD-1-TGE RNA interaction inhibition (C. elegans); purified GLD-1 + fluorescein TGE RNA, fluorescence polarization; Q17339; 320,000 tested, 0.44% active; inhibition, % at 5.96 µM;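 active = percent inhibition above a per-plate cutoff, the plate mean of test compounds plus 3 SD, cut at about 30% in these data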
MEX-5 binding: C. elegans MEX-5 TCR-2 RNA binding activity. Q9XUB2. MEX-5/FITC-TCR2 RNA binding, fluorescence polarization; hits give low values. activity score (negative = inhibition of binding), % at 10 µM. 300,000 tested, 0.38% active. AID 1832;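 active = inhibition past about -25% in most replicates, and total fluorescence under double the plate's negative control median, limit read from the data; inconclusive = replicates evenly split on the limit, or fluorescence at least double controls; inactive = too little inhibition in most replicates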
eLon inh: inhibitors of E. coli Lon protease. P0A9M0. purified E. coli Lon protease, fluorescence polarization. inhibition, % at 7.94 µM. 360,000 tested, 0.42% active; in the data active = inhibition above about 13%, passing the limit was not always enough
Hits are given with their value; - = inactive; ? = inconclusive; . = not tested or not shown.

SMILES	BCLXL inh	MCL1 BIM primary	EBV gp42 inh	GLD-1 RNA inh	MEX-5 binding	eLon inh
Cc1cc(C)c([C@@H]2C[C@H]3CN(C4CCCC4)C(=O)[C@]34CCCN24)c(-n2cccn2)c1	34	-	-	-	-	-
Oc1c(C=Nc2ccccc2Cl)[nH]c2ccccc12	39.0	-	-	-	-29.0	-
CC1CC(C)CN(S(=O)(=O)CCNC(=O)c2ccccc2)C1 (configuration not stated)	-	-	.	-	-	-
Cc1cc(C(=O)OCC(=O)Nc2c(Cl)cccc2C(F)(F)F)c(C)o1	45.6	-	.	-	-	-
CN=C1S/C(=C\c2cn(CC(=O)OC)c3ccccc23)C(=O)N1C	-	-	-	-	-28.2	-
CCOc1ccc(N2C(=O)S/C(=C\c3cccn3C)C2=O)cc1	-	-	-	-	-29.6	-
COc1ccc(S(=O)(=O)Nc2cccc3c2O[C@H](CN(C)C(=O)NC2CCCCC2)[C@@H](C)CN([C@H](C)CO)C3=O)cc1	.	.	.	-	.	-
CC1(C)CC(=O)C2=C(C1)N1C(=C(C#N)C2c2ccc(Cl)cc2)N=C(N)c2ccccc21 (configuration not stated)	-	-	-	60.5	-	-
COc1ccccc1NC(=S)NNC(=O)c1cc(C)nn1C	-	-	-	-	-	-
COc1ccc2c3c(cccc13)OCC2=O	31	-	-	-	-	-
COCCn1nnnc1CN(Cc1cc2cc(OC)c(OC)cc2[nH]c1=O)C1CCCC1	34	41	-	-	-	-
O=C(N/N=C/c1cc(Cl)cc([N+](=O)[O-])c1O)c1ccccc1NS(=O)(=O)c1cccs1	-	-	-	-	-47	-
O=C(ONc1ccc(N=NC(=O)c2ccccc2O)cc1)c1ccccc1	-	-	89	-	-	-
COc1ccccc1/C=C1\SC(=S)N(CCC(=O)NC2=NCCS2)C1=O	-	-	-	-	-63	-
COc1ccc(/C=C2/N=C(c3cccs3)OC2=O)cc1OC(C)C	-	-	107.4	-	-53.2	-
CN(C(=O)c1ccc(NC(=O)Cc2cccc(NC(=O)C3CCN(C(=O)C4CC4)CC3)c2)cc1)C1CC1	.	.	.	.	.	-
COc1cc(NS(=O)(=O)c2ccc(C)cc2)c2ncccc2c1	-	-	-	-	-	-
CC(C)[C@H](NC(=O)c1ccc(Br)cc1)C(=O)NC1CCCCC1	-	-	.	-	.	-
CCOc1c(C=C(C#N)C#N)c2ccccc2n1CC	-	-	-	-	-39	-
CC(=O)c1cccc(NC(=O)NC2CC(=O)N(c3ccc4c(c3)OCCO4)C2)c1 (configuration not stated)	-	-	.	-	-	-
Cc1nc2c3ccccc3nc(NNC(=O)CCC(=O)N3CCCC(C)C3)n2n1 (configuration not stated)	-	-	.	-	-27	-
Cc1ccc(C)c(N(CC(=O)NCc2ccco2)C(=O)CNS(=O)(=O)c2ccccc2)c1	-	-	.	-	-	-
Cc1nc2c3ccccc3nc(NNC(=O)CCC(=O)NC3CCCC3)n2n1	-	-	-	-	-	-
O=C(CCNC(=O)c1ccccc1Cl)Nc1ccc(S(=O)(=O)N2CCOCC2)cc1	.	.	.	.	.	-
O=C(O)c1ccc2c(c1)C1C=CCC1C(c1ccncc1)N2 (configuration not stated)	-	-	-	-	-	-
SMILES	BCLXL inh	MCL1 BIM primary	EBV gp42 inh	GLD-1 RNA inh	MEX-5 binding	eLon inh
COCCN1CCC(CNCc2c(C(=O)N3CCCCC3)nc3c(C)cccn23)C1 (configuration not stated)	-	-	-	-	-48.9	-
C#CCN1C(=O)S/C(=C/C=C/c2ccc(N(C)C)cc2)C1=O	55.2	43.7	-	-	.	-
CC(c1nccs1)N(C)c1nc2nonc2nc1NC1CC1 (configuration not stated)	33	-	-	-	-	-
COc1ccc(/C=C2\SC(=S)N(CCC(=O)NC3CCCC3)C2=O)cc1OC	-	-	.	-	-27	-
Cc1c(S(=O)(=O)c2ccccn2)c(N)n(Cc2ccccc2)c1C	55.2	47.0	-	-	-	-
COc1ccc2c(c1)c(=O)c(C(=O)c1ccc(C)cc1)cn2CC(=O)Nc1ccc(F)cc1	-	-	-	-	-	-
Clc1ccccc1C1Nc2cccc3cccc(c23)N1	38.1	-	.	-	-	-
Cc1ccc(-c2ccc(=O)n(CC(=O)NCCN3CCCCC3C)n2)cc1 (configuration not stated)	34.3	40.9	-	-	-	-
CC(=O)N1c2ccccc2Oc2cc3ccccc3cc21	-	-	-	-	.	-
Cc1cccc(NC(=O)C2CC3CCC2C3)c1C (configuration not stated)	-	-	.	-	-	-
O=C(COC(=O)c1ccccn1)Nc1ncc(C(F)(F)F)cc1Cl	-	-	-	-	-	-
Cc1ccn(C(=O)c2ccc(NC(=O)C3CCCCC3)cc2)n1	-	-	181	-	-	-
Clc1cccc(CSc2nc3ccncc3[nH]2)c1	-	-	-	-	-52.0	-
N=c1c(C(=O)NCc2ccc(F)cc2)cc2c(=O)n3ccccc3nc2n1Cc1cccnc1	41.2	-	-	-	?	-
Nc1c(N2CCCC2)cc(Cl)c2nonc12	50.1	-	-	-	-	-
CC(=O)Nc1ccc(NC2=C(Cl)C(=O)c3ccccc3C2=O)cc1	.	.	-	.	-	.
O=C(CNCc1ccc(Cl)cc1)Nc1ccc(C(=O)N2CCCCCC2)cc1	-	-	.	-	-	-
COc1ccc2c(Cl)c(C(=O)N/N=C3\CCCC(=O)C3)sc2c1	39.9	-	-	128.7	-	-
O=C(Nc1cccc(Cl)c1)c1nc[nH]c1C(=O)Nc1ccccc1F	.	.	.	.	.	-
CCCCn1c(N)c(N(Cc2ccccc2OC)C(=O)c2c(CC)noc2C)c(=O)[nH]c1=O	-	-	.	-	-	-
CN(C)C(=O)CSc1ccc(S(=O)(=O)N2CCOCC2)cn1	-	-	.	-	.	-
Cc1cc(C)c(C#N)c(SCC(=O)N2CCCCC2)n1	-	-	119	-	-	-
Cc1ccc(OC(C)C(=O)Nc2ccc(F)cc2)c([N+](=O)[O-])n1 (configuration not stated)	-	-	.	-	.	-
O=C(COC(=O)c1cnccn1)Nc1ncc(Cl)cc1Cl	33.9	-	.	-	-	-
CCCCC1=CC2=CC(=O)C(C)(OC(=O)CC)C(=O)C2=CN1c1cccc(C#N)c1 (configuration not stated)	31	-	.	40	-	-
Oc1cc2c(cc1O)C(c1ccccc1)CNCC2 (configuration not stated)	-	-	.	-	-30.3	-
COc1ccc(NC(=O)Nc2cccs2)cn1	.	.	.	.	-	-
